Sm TGR block: S. mansoni TGR enzyme inhibition; Q962Y6; purified TGR, DTNB reduction, TNB absorbance 405 nm; AID 485364; Potency, µM (series often up to 114 µM), for inactives: at the top dose activity change, negative = inhibition, most hits filed as inhibitors; 360,000 compounds, 3% hits; active = well fitted inhibition curve with a large enough effect; inconclusive = small, poorly fitted or top-dose-only effect; inactive = no such curve, though single readings can be large or run the other way; also: % is scaled to controls: 0 for no effect and ±100 for the full control effect; nearly all actives have a fitted effect of over 60% in size
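TGR 20 nM + NADPH 100 uM (dispensed conc.), cpd preinc 15 min RT; start with NADPH (500 uM addition) then DTNB (15 mM addition). Kinetic TNB absorbance, 405 nm filter. Four-parameter Hill fit across titration.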
SARS PLpro yeast: SARS-CoV PLP inhibition in yeast; S. cerevisiae expressing SARS-CoV PLpro, growth rescue; Potency, µM (doses to about 32.9 µM), inactives show at the highest dose activity, positive = growth rescue, most hits filed as activators; 330,000 compounds, 0.19% hits; AID 485353; calls by dose curve; also: 0% is about no effect; nearly all actives have a fitted effect of over 55% in size
The depositor's hits bear a star; u = inconclusive; x = no result shown; ! = not active in a repeat; [ ] = another dose, or the depositor's remark. Rows were chosen to be rich in hits. Some 3% of all compounds tested hit in one or more screens of this group. Potency is read from the fitted curve at half-maximal effect.

SMILES	Sm TGR block	SARS PLpro yeast
Cc1ccc(NC(=O)c2cc(C)n(-c3ccccc3)c2C)cc1	8.4%	-63.3%
CCOC(=O)Cc1ccc(NC(=O)Nc2nnc(N3CCCCC3C)s2)cc1 (centres undefined)	-3.9%	x
O=C(C1CCCN(S(=O)(=O)c2cccc3nsnc23)C1)N1CCN(c2cccc(Cl)c2)CC1 (centres undefined)	0.2%	x
O=[N+]([O-])c1cccc(C2Nc3cccc4cccc(c34)N2)c1	35.5µM*	-9.4%
COc1ccc(CNC(=O)c2cc3c(=O)[nH]c4ccccc4c3n2C)c(OC)c1	0.3%	x
COc1ccccc1CNC(=O)c1cc2cccc3c2n1CCS3	3.2%	x
CCN1C(=O)[C@@H]2[C@@H](c3ccc(-c4ccc(Cl)c(Cl)c4)c(OC)c3)N3CCC[C@@]3(C(=O)OC)[C@@H]2C1=O	35.5µM*	-7.3%
CCc1nnc(NC(=O)CSc2nnc(-c3ccco3)n2C)s1	2.0%	-0.5%
O=C(Cn1nc2c(cc1=O)CCCC2)Nc1ccccc1C(F)(F)F	-5.0%	x
CCc1ccccc1NC(=O)CCS(=O)(=O)c1ccc(OC)cc1	14.1µM*	0.2%
CCC(O)c1nc2ccccc2n1CCOc1cc(C)cc(C)c1 (centres undefined)	-0.9%	x
COc1cccc(OCCn2c(-c3ccc(Cl)cc3)nc3ccccc3c2=O)c1	3.8%	x
CC(C)(C)C1CCc2c(sc3nc(-c4cc5cc(Br)ccc5oc4=O)[nH]c(=O)c23)C1 (centres undefined)	-0.4%	x
CC(=O)N1N=C(c2ccc(Cl)cc2)CC1c1ccco1 (centres undefined)	1.6%	-0.7%
O=C(Nc1cccnc1)c1ccc(-c2cc(Cl)ccc2Cl)o1	x	-3.4%
O=C(CSc1nnc(-c2cccs2)n1CC1CCCO1)N1CCCC1 (centres undefined)	x	-0.8%
Cc1ccc(C2=[N+]([O-])C3(CCCCC3=O)N(O)C2(C)C)cc1 (centres undefined)	u	2.0%
Cc1cccc2cc(C(c3nnnn3Cc3ccc4c(c3)OCO4)N3CCCC3)c(=O)[nH]c12 (centres undefined)	11.2µM*	1.1%
Cc1cc2c(cc1NS(=O)(=O)c1ccc(F)cc1)n(C)c(=O)c(=O)n2C	5.2%	x
O=C(O)CCc1ccc(-c2cccs2)n1NC(=O)c1cccs1	u	1.9%
COc1cccc(CNC(=O)CCNS(=O)(=O)c2cccs2)c1	-14.8%	-1.9%
Cc1ccccc1-n1nc2c(c1NC(=O)c1ccc(Br)o1)CSC2	31.6µM*	-0.7%
CC12CC3CC(C)(C1)CC(C(=O)NCc1ccco1)(C3)C2	-35.7%	-4.5%
O=c1[nH]c2cc3c(cc2cc1C(c1nnnn1Cc1ccccc1)N1CCCCCC1)OCCO3 (centres undefined)	u	8.7%
CCCNc1ncnc2c1c(-c1ccccc1)cn2-c1ccccc1	0.3%	x
SMILES	Sm TGR block	SARS PLpro yeast
COc1ccc(C2NC3=C(CCCC3)C(C#N)(C#N)C2(C#N)C#N)cc1 (centres undefined)	1.78µM*	-3.6%
O=C(Nc1ccc2oc(-c3cccnc3)nc2c1)c1ccc(-c2cccc(Cl)c2)o1	35.5µM*	x
CCOc1ccc(NC(=O)CSc2oc(-c3ccco3)nc2S(=O)(=O)c2ccccc2)cc1	-0.7%	x
Cc1cc(C)c2oc(C(=O)Nc3sc4c(c3C(=O)NCc3ccco3)CCCC4)cc(=O)c2c1	5.6%	x
Cc1ccc(C(=O)NC(=S)NNS(=O)(=O)c2ccc(C)cc2)cc1	22.4µM*	-12.2%
COc1ccc(-n2c(O)c(/C=N/NS(=O)(=O)c3ccc(C)c([N+](=O)[O-])c3)c3ccccc3c2=O)cc1OC	10µM*	-0.4%
O=C(NC(=S)Nc1ccc(F)cc1)c1ccc2c(c1)OCCO2	11.2µM*	-0.9%
O=C(ONc1ccc(N=NC(=O)c2ccccc2O)cc1)c1ccccc1	-12.9%	-8.9%
CC(=O)Nc1ccc(S(=O)(=O)NCCc2cn3ccsc3n2)cc1	-3.4%	x
Nc1c(N(Cc2ccco2)C(=O)COc2ccccc2F)c(=O)[nH]c(=O)n1Cc1ccccc1	-30.3%	0.1%
O=C(N/N=C/c1ccc(N2CCCCC2)o1)c1ccccc1[N+](=O)[O-]	3.98µM*	18.4%
COc1cccc(S(=O)(=O)NCc2ccc(C(=O)NCc3ccco3)cc2)c1	28.2µM*	-0.8%
Cc1cc(C(=O)Nc2ccc(Cl)cc2)c(C)n1-c1ccccc1	50.1µM*	-5.4%
CCN(CC)N=Nc1ccc(S(=O)(=O)Nc2nc(C)cc(C)n2)cc1	11.2µM*!	0.1%
Cc1cccc(NC(=O)c2cc3c(=O)n(Cc4ccco4)ccc3nc2C)c1	0.3%	x
CCOc1ccccc1NC(=O)CCS(=O)(=O)c1ccc(OC)cc1	-22.9%	-0.8%
CCn1c2ccccc2c2nc3ccccc3nc21	14.3%[11.4 µM]	-14.7%
Cc1cccc(NC(=O)c2ccc(F)c(S(=O)(=O)NCc3ccco3)c2)c1	28.2µM*	4.1%
Cc1nn2c(=O)cc(COC(=O)c3ccc(F)cc3)nc2s1	-4.2%	x
Cc1[nH]c(=O)[nH]c(=O)c1/C=N/NC(=O)[C@@H](NC(=O)OC(C)(C)C)C(C)C	35.5µM*	-7.0%
COc1ccc(OCC(=O)Nc2cc(-c3ccccc3F)nn2-c2ccccc2)cc1	8.1%	x
Cc1ccc(C)c(N2CCN(C(=O)c3cnn(-c4ccccc4Cl)c3C3CCN(C(=O)OC(C)(C)C)CC3)CC2)c1	0.9%	x
Cc1cc(N=NC(=O)c2ccccc2)ccc1O	11.2µM*	-0.8%
O=C(NN=C1CCCC1)c1ccc(Cl)cc1	0.0%	-1.0%
CCOc1ccc(S(=O)(=O)c2cc3cccc(OCC)c3oc2=O)cc1	7.6%	x
SMILES	Sm TGR block	SARS PLpro yeast
Cc1cc(C(=O)CS(=O)(=O)c2ccccc2)cc(C)c1OC(=O)N(C)C	-8.4%	-2.2%
CCOC(=O)c1c(NC(=O)COc2ccc(Cl)cc2C)sc(C(C)=O)c1C	9.5%	x
Cc1ccc(-n2c(CCC(=O)O)ccc2-c2cccs2)cc1C	10µM*	-6.0%
c1ccc(-c2ncc3ccccn23)cc1	39.8µM*	-0.5%
Cc1ccccc1N1C(=O)C2ON(c3ccccc3)C(c3ccco3)C2C1=O (centres undefined)	50.1µM*	-4.7%
COc1ccc(Cl)cc1NC(=O)Cn1c(=O)n(Cc2ccco2)c(=O)c2ccc(C(=O)NC3CCCC3)cc21	-2.7%	x
O=C(Nc1ccccc1N1CCOCC1)c1ccccc1[N+](=O)[O-]	10.7%	1.7%
CC(OC(=O)c1ccc2ccccc2c1)C(=O)N(C)Cc1ccccc1 (centres undefined)	0.0%	1.0%
CN(C)[C@@H]1C(=O)C(C(N)=O)=C(O)[C@@]2(O)C(=O)C3=C(O)c4c(O)ccc(Cl)c4[C@@](C)(O)C3C[C@@H]12 (some centres undefined)	-21.6%	-0.1%
O=C(OCC(=O)N1c2ccccc2Sc2ccccc21)C1CC(=O)N(Cc2ccco2)C1 (centres undefined)	28.2µM*	-0.7%
Cc1ccc(-c2nnc(Sc3nc4ccccc4o3)c3ccccc23)cc1	-7.5%	-3.9%
CCCCCCNC(=O)N[C@H](Cc1ccc(O)cc1)C(=O)NCCC[C@H]1CN2C(=NC[C@H]2CCC)N1CC1CCC1	5.01µM*	-1.2%
